# Assay results reported in PubChem BioAssay (EPA / NIEHS).
# Records with an inconclusive call do not appear. Calls of active or inactive are those of the source. The calls were made as follows: active = hit-call score of the fitted dose curve at least 0.9, where 1 is the maximum; inconclusive = response in the unintended direction; inactive = score below 0.9.
# What was measured:
# [1] = biological target: human Vasopressin 1A Receptor (V1A), AVPR1A (gene 552) (UniProt P37288); assay: NVS_GPCR_hV1A: NovaScreen (NVS) G Protein-Coupled Receptor Assay for human Vasopressin 1A Receptor (V1A) (AID 2283284)
# human Vasopressin 1A Receptor (V1A), AVPR1A (gene 552), sequence (P37288 whole entry, looked up): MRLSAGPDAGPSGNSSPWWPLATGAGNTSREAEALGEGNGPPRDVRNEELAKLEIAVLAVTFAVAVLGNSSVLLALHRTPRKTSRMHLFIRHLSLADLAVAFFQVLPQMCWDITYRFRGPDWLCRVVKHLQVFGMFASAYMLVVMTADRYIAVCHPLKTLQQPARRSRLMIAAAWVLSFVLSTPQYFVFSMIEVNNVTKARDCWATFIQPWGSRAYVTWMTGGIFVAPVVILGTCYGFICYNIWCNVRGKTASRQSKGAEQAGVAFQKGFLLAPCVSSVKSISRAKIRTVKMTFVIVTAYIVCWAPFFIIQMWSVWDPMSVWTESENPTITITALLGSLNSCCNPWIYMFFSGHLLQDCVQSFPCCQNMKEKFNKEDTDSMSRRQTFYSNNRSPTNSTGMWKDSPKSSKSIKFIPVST
# Procedure, shortened: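 Cell-free radioligand displacement on human platelet preparations, 1.5 h incubation, filter-based scintillation counting. Chemicals first tested in duplicate at 25 uM; actives then run in concentration-response up to 50 uM, loss of signal fitted against DMSO.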
# [2] = test system: rabbit Platelet Activating Factor Receptor (PAF), gene 100354046; assay: NVS_GPCR_rabPAF: NovaScreen (NVS) G Protein-Coupled Receptor Assay for rabbit Platelet Activating Factor Receptor (PAF) (AID 2283287)
# Protocol: NVS_GPCR_rabPAF is a biochemical, single-readout assay that uses extracted gene-proteins from Rabbit platelets in a tissue-based cell-free assay. Measurements were taken 1 hour after chemical dosing in a 48-well plate.NVS_GPCR_rabPAF is one of one assay component(s) measured or calculated from the NVS_GPCR_rabPAF assay. It is designed to make measurements of radioligand binding, a form of binding reporter, as detected with scintillation counting signals by Filter-based radiodetection technology.Data from the assay component NVS_GPCR_rabPAF was analyzed into 1 assay endpoint. This assay endpoint, NVS_GPCR_rabPAF, was analyzed in the positive analysis fitting direction relative to DMSO as the negative control and baseline of activity. Using a type of binding reporter, loss-of-signal activity can be used to understand changes in the binding as they relate to the gene PTAFR. Furthermore, this assay endpoint can be referred to as a primary readout, because the performed assay has only produced 1 assay endpoint. To generalize the intended target to other relatable targets, this assay endpoint is annotated to the gpcr intended target family, where the subfamily is rhodopsin-like receptor. […]
# [3] = test system: 5-hydroxytryptamine receptor 2C (pig); assay: NVS_GPCR_p5HT2C: NovaScreen (NVS) G Protein-Coupled Receptor Assay for pig Serotonin, 5-Hydroxytryptamine Receptor 2C (5HT2C) (AID 2283288)
# Procedure, shortened: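 Pig choroid plexus membranes; radioligand competitive binding, filter-based scintillation counting, read 1 h after dosing. Primary screen in duplicate at 25 uM; actives then run as concentration series; loss of signal versus DMSO baseline.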
# [4] = biological target: rat Adrenergic, Alpha 1, Non-selective Receptor (Adra1), Adra1a (gene 29412) (UniProt P43140); assay: NVS_GPCR_rAdra1_NonSelective: NovaScreen (NVS) G Protein-Coupled Receptor Assay for rat Adrenergic, Alpha 1, Non-selective Receptor (Adra1) (AID 2283289)
# rat Adrenergic, Alpha 1, Non-selective Receptor (Adra1), Adra1a (gene 29412), sequence (P43140 whole entry, looked up): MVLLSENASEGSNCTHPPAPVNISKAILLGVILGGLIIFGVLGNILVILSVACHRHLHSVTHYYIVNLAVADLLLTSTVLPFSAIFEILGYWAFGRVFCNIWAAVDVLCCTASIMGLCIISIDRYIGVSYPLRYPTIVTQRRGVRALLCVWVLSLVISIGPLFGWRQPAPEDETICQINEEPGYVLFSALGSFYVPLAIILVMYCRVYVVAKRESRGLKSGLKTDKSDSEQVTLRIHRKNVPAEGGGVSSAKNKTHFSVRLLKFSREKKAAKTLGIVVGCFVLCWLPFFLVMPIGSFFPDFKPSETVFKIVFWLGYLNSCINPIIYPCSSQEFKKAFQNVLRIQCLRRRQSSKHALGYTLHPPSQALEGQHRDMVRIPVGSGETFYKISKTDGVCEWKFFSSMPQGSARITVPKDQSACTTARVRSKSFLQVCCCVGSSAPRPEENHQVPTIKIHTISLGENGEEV
# Procedure, shortened: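 Rat forebrain membranes; radioligand displacement read by filter-based scintillation counting 1 h after dosing. Primary screen in duplicate at 25 uM; hits (e.g. ≥30% inhibition) rerun as concentration–response to 50 uM max. Fitted versus DMSO.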
# [5] = biological target: human Orphanin, Opioid Related Nociceptin Receptor 1 (ORL1), OPRL1 (gene 4987) (UniProt P41146); assay: NVS_GPCR_hORL1: NovaScreen (NVS) G Protein-Coupled Receptor Assay for human Orphanin, Opioid Related Nociceptin Receptor 1 (ORL1) (AID 2283283)
# human Orphanin, Opioid Related Nociceptin Receptor 1 (ORL1), OPRL1 (gene 4987), sequence (P41146 whole entry, looked up): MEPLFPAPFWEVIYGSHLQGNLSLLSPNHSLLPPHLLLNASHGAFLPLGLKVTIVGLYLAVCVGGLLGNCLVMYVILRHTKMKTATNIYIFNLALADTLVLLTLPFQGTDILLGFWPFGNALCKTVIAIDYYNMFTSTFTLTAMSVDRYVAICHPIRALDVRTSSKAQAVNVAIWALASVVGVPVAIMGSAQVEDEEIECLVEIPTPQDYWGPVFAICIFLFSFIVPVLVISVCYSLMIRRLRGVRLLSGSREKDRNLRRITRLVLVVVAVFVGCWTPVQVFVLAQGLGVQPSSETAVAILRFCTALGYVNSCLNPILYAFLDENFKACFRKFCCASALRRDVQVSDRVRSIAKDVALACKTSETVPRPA
# Procedure, shortened: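 Filter-based radioligand displacement with receptor extracted from HEK293 cells, read 1 hour after dosing by scintillation counting. Duplicate single-point screen at 25 uM; qualifying chemicals then run in concentration-response to 50 uM, analysed relative to DMSO.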
# [6] = biological target: rat Serotonin, 5-Hydroxytryptamine Receptor 1 (5HT1), Non-Selective Binding, Htr1a (gene 24473) (UniProt P19327); assay: NVS_GPCR_r5HT1_NonSelective: NovaScreen (NVS) G Protein-Coupled Receptor Assay for rat Serotonin, 5-Hydroxytryptamine Receptor 1 (5HT1), Non-Selective Binding (AID 2283286)
# rat Serotonin, 5-Hydroxytryptamine Receptor 1 (5HT1), Non-Selective Binding, Htr1a (gene 24473), sequence (P19327 whole entry, looked up): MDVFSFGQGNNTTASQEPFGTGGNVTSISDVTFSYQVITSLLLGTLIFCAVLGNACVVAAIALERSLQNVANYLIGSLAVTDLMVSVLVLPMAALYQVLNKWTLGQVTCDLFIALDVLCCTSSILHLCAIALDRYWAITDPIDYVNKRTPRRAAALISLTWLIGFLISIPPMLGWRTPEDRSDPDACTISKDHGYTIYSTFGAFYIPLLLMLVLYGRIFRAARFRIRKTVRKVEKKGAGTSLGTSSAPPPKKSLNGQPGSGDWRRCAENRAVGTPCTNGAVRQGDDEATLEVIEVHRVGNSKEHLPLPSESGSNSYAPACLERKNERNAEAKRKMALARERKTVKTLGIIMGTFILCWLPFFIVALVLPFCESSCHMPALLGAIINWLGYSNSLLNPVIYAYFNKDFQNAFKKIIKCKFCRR
# Procedure, shortened: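 Rat cortical membranes, radioligand displacement, 1 h incubation, read by filter scintillation. Primary screen in duplicate at 25 uM. Hits (e.g. ≥30% inhibition) went to concentration-response up to 50 uM, fitted as loss of binding versus DMSO.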
# [7] = biological target: human Thromboxane A2 Receptor (TXA2), TBXA2R (gene 6915) (UniProt P21731); assay: NVS_GPCR_hTXA2: NovaScreen (NVS) G Protein-Coupled Receptor Assay for human Thromboxane A2 Receptor (TXA2) (AID 2283282);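 also: actives reduce bound radioligand signal relative to DMSO baseline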
# human Thromboxane A2 Receptor (TXA2), TBXA2R (gene 6915), sequence (P21731 whole entry, looked up): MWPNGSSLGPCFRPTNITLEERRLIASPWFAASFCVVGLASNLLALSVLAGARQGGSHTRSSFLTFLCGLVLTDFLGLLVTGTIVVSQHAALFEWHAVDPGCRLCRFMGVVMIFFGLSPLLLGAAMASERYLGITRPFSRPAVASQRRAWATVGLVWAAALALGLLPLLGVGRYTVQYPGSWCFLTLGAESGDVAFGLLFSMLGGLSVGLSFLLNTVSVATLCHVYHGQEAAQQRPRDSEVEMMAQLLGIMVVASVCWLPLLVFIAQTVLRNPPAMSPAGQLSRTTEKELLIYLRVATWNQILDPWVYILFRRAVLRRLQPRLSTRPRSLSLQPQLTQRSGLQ
# Procedure, shortened: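 Filter scintillation counting of bound radioligand, human platelet protein, 1 h exposure. Single-concentration duplicates (25 uM) first, concentration-response follow-up for actives. Binding loss scored against DMSO baseline.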
# [8] = biological target: human Purinergic Receptor P2Y, P2RY1 (gene 5028) (UniProt P47900); assay: NVS_GPCR_hPY2: NovaScreen (NVS) G Protein-Coupled Receptor Assay for human Purinergic Receptor P2Y (AID 2283281)
# human Purinergic Receptor P2Y, P2RY1 (gene 5028), sequence (P47900 whole entry, looked up): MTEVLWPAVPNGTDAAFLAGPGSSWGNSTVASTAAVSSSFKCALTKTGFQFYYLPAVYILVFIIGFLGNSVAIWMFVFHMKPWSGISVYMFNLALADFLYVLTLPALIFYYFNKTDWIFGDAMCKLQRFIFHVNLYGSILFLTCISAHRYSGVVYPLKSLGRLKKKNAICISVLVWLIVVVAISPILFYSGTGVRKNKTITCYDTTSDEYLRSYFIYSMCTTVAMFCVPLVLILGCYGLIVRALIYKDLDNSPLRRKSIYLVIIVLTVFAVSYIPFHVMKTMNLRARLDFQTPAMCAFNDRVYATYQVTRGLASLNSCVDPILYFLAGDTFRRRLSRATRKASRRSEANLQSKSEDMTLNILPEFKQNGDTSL
# Procedure, shortened: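 Cell-free radioligand binding using U937-derived protein, 1 h after dosing, filter-based scintillation counting. Screened in duplicate at 25 uM; actives rerun as concentration-response up to 50 uM; loss of signal versus DMSO.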
# [9] = biological target: human Opioid Receptor Delta 1 (Opiate D1), OPRD1 (gene 4985) (UniProt P41143); assay: NVS_GPCR_hOpiate_D1: NovaScreen (NVS) G Protein-Coupled Receptor Assay for human Opioid Receptor Delta 1 (Opiate D1) (AID 2283280)
# human Opioid Receptor Delta 1 (Opiate D1), OPRD1 (gene 4985), sequence (P41143 whole entry, looked up): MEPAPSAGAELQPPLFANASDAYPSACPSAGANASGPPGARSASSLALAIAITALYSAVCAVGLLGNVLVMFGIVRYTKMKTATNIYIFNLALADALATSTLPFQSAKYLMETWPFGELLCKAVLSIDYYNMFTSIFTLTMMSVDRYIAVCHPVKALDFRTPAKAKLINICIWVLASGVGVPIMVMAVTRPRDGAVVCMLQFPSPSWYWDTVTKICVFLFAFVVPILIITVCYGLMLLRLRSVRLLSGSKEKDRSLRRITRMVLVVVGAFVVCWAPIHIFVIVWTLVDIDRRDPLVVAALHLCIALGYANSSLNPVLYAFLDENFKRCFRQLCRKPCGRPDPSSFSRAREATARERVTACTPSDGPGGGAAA
# Protocol: NVS_GPCR_hOpiate_D1 is a biochemical, single-readout assay that uses extracted gene-proteins from CHO in a cell-free assay. Measurements were taken 1 hour after chemical dosing in a 96-well plate.NVS_GPCR_hOpiate_D1 is one of one assay component(s) measured or calculated from the NVS_GPCR_hOpiate_D1 assay. It is designed to make measurements of radioligand binding, a form of binding reporter, as detected with scintillation counting signals by Filter-based radiodetection technology.Data from the assay component NVS_GPCR_hOpiate_D1 was analyzed into 1 assay endpoint. This assay endpoint, NVS_GPCR_hOpiate_D1, was analyzed in the positive analysis fitting direction relative to DMSO as the negative control and baseline of activity. Using a type of binding reporter, loss-of-signal activity can be used to understand changes in the binding as they relate to the gene OPRD1. Furthermore, this assay endpoint can be referred to as a primary readout, because the performed assay has only produced 1 assay endpoint. To generalize the intended target to other relatable targets, this assay endpoint is annotated to the gpcr intended target family, where the subfamily is rhodopsin-like receptor.
# Binding assays used specific radioligands (tritiated, iodinated) with non-radioactive competitive displacement ligands in agonist or antagonist protocols (as indicated) and various reference compounds and inhibitors to titrate specific binding to receptors and transporters. Most enzyme assays (CYPs, kinases, phosphatases, proteases, HDACs) used recombinant protein and specific substrates (fluorescence mostly, some colorimetric and radioactive) and inhibitors, followed by a biochemical separation of substrate and product. All assays for the biochemical HTS were initially run in duplicate at a single concentration (10 uM for CYP450 assays and 25 uM for all others). […] Each assay was run with positive and negative controls, and concurrent controls on every plate. The follow-up (secondary) screen tested active chemical-pairs in concentration series, as well as a few additional assays not tested in the primary screen, some selected negative inactives, and several cases re-run in the concentration series for confirmatory purposes.
# [10] = biological target: mouse Cholecystokinin, CCK1 Receptor (CCKA), Cckar (gene 12425) (UniProt O08786); assay: NVS_GPCR_mCCKAPeripheral: NovaScreen (NVS) G Protein-Coupled Receptor Assay for mouse Cholecystokinin, CCK1 Receptor (CCKA) (AID 2283285)
# mouse Cholecystokinin, CCK1 Receptor (CCKA), Cckar (gene 12425), sequence (O08786 whole entry, looked up): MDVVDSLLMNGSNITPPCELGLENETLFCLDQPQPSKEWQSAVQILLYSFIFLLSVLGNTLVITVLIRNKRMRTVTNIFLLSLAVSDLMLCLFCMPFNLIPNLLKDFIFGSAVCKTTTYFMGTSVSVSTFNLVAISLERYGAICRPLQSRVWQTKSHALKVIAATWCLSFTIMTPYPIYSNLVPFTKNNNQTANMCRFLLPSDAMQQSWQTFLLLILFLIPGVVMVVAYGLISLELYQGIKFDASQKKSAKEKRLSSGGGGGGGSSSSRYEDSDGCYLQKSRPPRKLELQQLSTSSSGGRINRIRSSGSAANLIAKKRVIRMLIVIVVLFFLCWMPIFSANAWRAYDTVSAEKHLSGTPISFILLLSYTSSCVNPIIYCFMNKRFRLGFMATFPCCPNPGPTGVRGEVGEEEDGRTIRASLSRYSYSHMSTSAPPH
# Protocol: NVS_GPCR_mCCKAPeripheral is a biochemical, single-readout assay that uses extracted gene-proteins from Mouse pancreatic membranes in a tissue-based cell-free assay. Measurements were taken 2 hours after chemical dosing in a 96-well plate.NVS_GPCR_mCCKAPeripheral is one of one assay component(s) measured or calculated from the NVS_GPCR_mCCKAPeripheral assay. It is designed to make measurements of radioligand binding, a form of binding reporter, as detected with scintillation counting signals by Filter-based radiodetection technology.Data from the assay component NVS_GPCR_mCCKAPeripheral was analyzed into 1 assay endpoint. This assay endpoint, NVS_GPCR_mCCKAPeripheral, was analyzed in the positive analysis fitting direction relative to DMSO as the negative control and baseline of activity. Using a type of binding reporter, loss-of-signal activity can be used to understand changes in the binding as they relate to the gene Cckar. Furthermore, this assay endpoint can be referred to as a primary readout, because the performed assay has only produced 1 assay endpoint. To generalize the intended target to other relatable targets, this assay endpoint is annotated to the gpcr intended target family, where the subfamily is rhodopsin-like receptor. […]
smiles,measurement,setting,value
Cc1cccc(C)c1O,outcome,[1],inactive
CN1CCN(Cc2cc(-c3ccc4[nH]c(=O)oc4c3)co2)[C@@H](c2ccc(F)cc2)C1,outcome,[2],inactive
same,AC50,[3],0.25 µM (active)
same,AC50,[4],8.23 µM (active)
COCCOC[C@H](CC1(C(=O)NC2CCC(C(=O)O)CC2)CCCC1)C(=O)Oc1ccc2c(c1)CCC2 (stereo partly drawn),outcome,[5],inactive
same,outcome,[6],inactive
CC(C)(C)c1cc(O)c(C(C)(C)C)cc1O,outcome,[7],inactive
C=CCc1ccc(O)c(OC)c1,outcome,[3],inactive
Cc1cccc(Nc2cc(Cl)nc(SCC(=O)O)n2)c1C,AC50,[7],5.03 µM (active)
CCCCCCCCCCCC(=O)OC,outcome,[8],inactive
C=CCOC(=O)c1ccccc1C(=O)OCC=C,AC50,[3],25 µM (active)
CC1(C)CC(N=C=O)CC(C)(CN=C=O)C1 (stereo not drawn),outcome,[9],inactive
NC(=O)Cn1c(=O)cc(CCN2CCN(c3nccc4sccc34)CC2)c2ccc(F)cc21,AC50,[6],0.47 µM (active)
same,AC50,[3],0.00974 µM (active)
same,AC50,[4],0.0868 µM (active)
Nc1nc(N)c2nc(CNc3ccc(C(=O)N[C@@H](CCC(=O)O)C(=O)O)cc3)cnc2n1,outcome,[9],inactive
O=C(O)CCCCC(=O)O,outcome,[8],inactive
CCCCC(CC)COC(=O)CC(C(=O)OCC(CC)CCCC)S(=O)(=O)O (stereo not drawn),AC50,[9],10.3 µM (active)
same,AC50,[8],7.46 µM (active)
same,AC50,[7],8.9 µM (active)
same,AC50,[5],15.9 µM (active)
same,AC50,[3],32.4 µM (active)
same,AC50,[4],17 µM (active)
Oc1ccc2c(c1)OC[C@@H](N1CCC(O)(c3ccc(F)cc3)CC1)[C@H]2O,outcome,[3],inactive
same,outcome,[4],inactive
COc1cc(S(=O)(=O)O)c(C)cc1N=Nc1c(O)ccc2cc(S(=O)(=O)O)ccc12,AC50,[9],30 µM (active)
same,AC50,[6],17.1 µM (active)
Nc1ccc2c(c1)C(=O)c1ccccc1C2=O,AC50,[9],38.4 µM (active)
Cc1c(C(=O)O)c(O)cc2c1C(=O)c1c(O)c([C@@H]3O[C@H](CO)[C@@H](O)[C@H](O)[C@H]3O)c(O)c(O)c1C2=O,outcome,[6],inactive
COc1cc(-c2nc(NC(=O)c3cc4cc(C)cc(C)c4n3CC(=O)O)sc2CCC2CCCCC2)c(OC)cc1Cl,outcome,[7],inactive
same,AC50,[10],0.178 µM (active)
CCOC(=O)CCC(=O)OCC,outcome,[8],inactive
same,outcome,[5],inactive
same,outcome,[3],inactive
Cc1oc(-c2ccccc2)nc1CCOc1cccc2c1ccn2CCC(=O)O,AC50,[7],1.33 µM (active)
COc1ccc(S(=O)(=O)N2C(=O)[C@@](c3ccccc3OC)(N3C[C@H](O)C[C@H]3C(=O)N(C)C)c3cc(Cl)ccc32)c(OC)c1,outcome,[9],inactive
same,outcome,[7],inactive
same,AC50,[2],12.3 µM (active)
Nc1ccccc1N,outcome,[6],inactive
CNCc1cc(F)ccc1Oc1ccc(Cl)c(Cl)c1,outcome,[7],inactive
C[Si]1(C)O[Si](C)(C)O[Si](C)(C)O[Si](C)(C)O1,outcome,[7],inactive
O=C(N[C@@H](Cc1ccccc1)[C@@H](O)C(=O)N1C[C@@H](O)[C@@H](O)C1)c1cc2cc(Cl)ccc2[nH]1,AC50,[10],11.9 µM (active)
CCc1c(C(=O)NN2CCCCC2)nn(-c2ccc(Cl)cc2Cl)c1-c1ccc(Br)cc1,outcome,[9],inactive
